Compound activity (PubChem)
CaV13 FRET inh = Primary screen for inhibitors of IQ motif and Ca2+-dependent inactivation inhibitor domain binding in CACNA1D, Förster resonance energy transfer in living cells, …; HEK cells, CFP/YFP FRET ICDI-IQ, plate reader, 10 min; percent FRET-ratio fall versus neutral wells; inhibition, % at 12.3 µM; 340,000 compounds, 0.098% hits;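 active means mean replicate inhibition of at least 30% and at least 1% of replicates passing that level; inconclusive means only one of the two criteria is met; inactive means neither criterion is met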
ERAP1 inh = ERAP1 (human) enzyme inhibition; Q9NZ08; recombinant ERAP1, Leu-AMC fluorescence, 60 min; inhibition, % at 10.7 µM; 340,000 compounds, 0.15% hits; AID 652197;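 active means mean replicate inhibition of at least 30%, or all replicates individually reaching that 30% level; inactive means mean below 30% and not every replicate reaching it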
Target sequence (Q9NZ08 whole entry, looked up): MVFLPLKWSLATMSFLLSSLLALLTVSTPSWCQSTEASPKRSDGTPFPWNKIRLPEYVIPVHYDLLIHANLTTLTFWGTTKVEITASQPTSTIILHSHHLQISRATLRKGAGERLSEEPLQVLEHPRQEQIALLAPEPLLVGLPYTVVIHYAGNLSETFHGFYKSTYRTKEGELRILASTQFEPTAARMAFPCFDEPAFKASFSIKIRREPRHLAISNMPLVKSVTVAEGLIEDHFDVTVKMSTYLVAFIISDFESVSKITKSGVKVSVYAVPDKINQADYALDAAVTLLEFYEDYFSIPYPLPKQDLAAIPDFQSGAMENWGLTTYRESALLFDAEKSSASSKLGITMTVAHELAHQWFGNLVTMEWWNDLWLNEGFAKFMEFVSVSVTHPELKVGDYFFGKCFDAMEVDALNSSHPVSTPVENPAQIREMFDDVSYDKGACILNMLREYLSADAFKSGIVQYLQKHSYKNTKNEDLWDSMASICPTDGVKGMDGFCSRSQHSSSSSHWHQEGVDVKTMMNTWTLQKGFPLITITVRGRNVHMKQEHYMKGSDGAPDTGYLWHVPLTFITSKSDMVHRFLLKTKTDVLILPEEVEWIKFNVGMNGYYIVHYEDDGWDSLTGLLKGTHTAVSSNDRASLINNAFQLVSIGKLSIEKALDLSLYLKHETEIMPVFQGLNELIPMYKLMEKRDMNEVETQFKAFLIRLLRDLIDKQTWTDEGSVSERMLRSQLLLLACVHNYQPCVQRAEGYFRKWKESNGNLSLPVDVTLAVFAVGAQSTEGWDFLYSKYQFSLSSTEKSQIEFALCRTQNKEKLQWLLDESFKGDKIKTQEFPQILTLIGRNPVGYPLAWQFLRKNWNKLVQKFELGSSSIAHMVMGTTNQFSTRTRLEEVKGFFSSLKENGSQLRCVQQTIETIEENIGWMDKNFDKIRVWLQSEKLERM
DENV2 CPE = inhibitors of DENV2 cytopathic effect; DENV2-infected cells, cytopathic effect rescue, plate reader; CPE inhibition, % at 9.99 µM; 350,000 compounds, 1.7% hits; AID 651640; in the data active means CPE inhibition above about 20%, passing the limit was not always enough; inconclusive means no clear call, values can overlap the other calls; tested in BHK-21 cells
PGC1a acetyl inh = lowers PGC1a acetylation signal in U2OS cells; 350,000 compounds, 0.17% hits; AlphaScreen anti-acetyl-lysine; with virally co-expressed GCN5 acetyltransferase; inhibition, % at 15.6 µM;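 active means every replicate shows inhibition of at least 40%; inconclusive means mean inhibition at least 40% but some replicate below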
rRNA inh HTS = inhibits bacterial ribosomal RNA function over humanized ribosomes; GFP signal change (wild-type ribosome), % (no concentration beside the values); E. coli WT GFP vs humanized-ribosome RFP mutants, fluorescence, 24 h; active compounds read low; DMSO median 0, no signal -100; 350,000 compounds, 1.6% hits;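 active means significant combined selectivity score with lowered wild-type GFP, culture density cut under 30%, mutant RFP and density less affected; inactive means any of these conditions unmet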
INS-1E GSIS act = GLuc luminescence reporter in INS-1E cells, primary screen for activators of glucose-dependent secretion of insulin. INS-1E GLuc reporter insulin secretion, 2-3 h. activation, % at 16.6 µM. 370,000 compounds, 0.61% hits. AID 743287;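 active means lowest replicate activation of at least 40%, so every replicate reaches that level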
Large screens that a line does not name were inactive; ! = repeats disagree. This is a sample that favours compounds with a hit; in the whole collection about 3.2% have one here.

CCS(=O)(=O)Nc1ccc2c(c1)C(=O)N(C)C[C@H](OC)[C@@H](C)CN(C)[C@H](C)CO2	none (no result: CaV13 FRET inh)
COC(=O)C1(CC2CC(c3ccncc3)=NO2)CCN(C(=O)OC(C)(C)C)CC1 (stereo not given)	DENV2 CPE 37
Cc1cc(C)nc(SCC(=O)Nc2ccc3c(c2)OCO3)n1	DENV2 CPE inconclusive
O=C(C1=C[C@@H](C2CC2)C[C@@H](OCc2ccc(CO)cc2)O1)N1CCOCC1	DENV2 CPE 33!
COc1ccc(S(=O)(=O)N(C)C[C@@H]2Oc3c(NC(=O)C4CCCCC4)cccc3C(=O)N([C@@H](C)CO)C[C@@H]2C)cc1	none (no result: CaV13 FRET inh, ERAP1 inh, DENV2 CPE)
C/C=C/c1ccc(OCCN2C(=O)NC(C)(C)C2=O)c(OC)c1	INS-1E GSIS act 44.0 (no result: ERAP1 inh, DENV2 CPE, rRNA inh HTS)
COc1ccccc1/C=C/C(=O)NC(=S)N(C)C1CCCCC1	rRNA inh HTS -24
C[C@@H]1CN([C@H](C)CO)C(=O)c2cc(-c3cccc(F)c3)cnc2O[C@@H]1CN(C)Cc1cccnc1	none (no result: CaV13 FRET inh)
CCCCCCCCSC1=CC(=O)C(OC)=C(OC)C1=O	DENV2 CPE 71 (no result: INS-1E GSIS act)
CC1(C(=O)NS(=O)(=O)c2ccc(Cl)cc2)CCN1C(=O)CCc1ccc(Cl)cc1Cl (stereo not given)	rRNA inh HTS -30
CC(C)NC(=O)N(C)C[C@@H]1Oc2ccc(NC(=O)CCC(F)(F)F)cc2C(=O)N([C@@H](C)CO)C[C@@H]1C	none (no result: CaV13 FRET inh)
Cc1ccc(S(=O)(=O)N(C)C[C@H]2OCCCC[C@H](C)Oc3ccc(NC(=O)c4ccccc4)cc3C(=O)N([C@@H](C)CO)C[C@H]2C)cc1	none (no result: CaV13 FRET inh)
Cc1noc(C)c1S(=O)(=O)Nc1ccc2c(c1)C(=O)N([C@H](C)CO)C[C@@H](C)[C@@H](CN(C)C(=O)CCC(F)(F)F)OCCCC[C@@H](C)O2	none (no result: CaV13 FRET inh)
CCc1ccc(C(=O)CN(C#N)c2nc(C)cc(C)n2)cc1	PGC1a acetyl inh 48.8 (no result: DENV2 CPE, rRNA inh HTS)
COc1ccc(S(=O)(=O)Nc2cccc3c2O[C@H](CN(C)C)[C@H](C)CN([C@@H](C)CO)C3=O)cc1	none (no result: CaV13 FRET inh)
O=C(N/N=C/c1cccc(Oc2ccccc2)c1)c1ccncc1	DENV2 CPE inconclusive, rRNA inh HTS -21
COc1cc(OC)c(OC)cc1CCC(C)NC(=O)Cc1ccccc1 (stereo not given)	INS-1E GSIS act 44.0
CN(c1ccccc1)S(=O)(=O)c1ccc(-c2ccccc2)cc1	rRNA inh HTS -24
CCn1c(=O)n(CC)c2cc(N3CCCC3)c(NC(=O)c3ccc(C)cc3)cc21	DENV2 CPE 36
O=C(CC1CC1)N[C@H]1CC[C@@H](CCNS(=O)(=O)c2ccc(Cl)cc2)O[C@@H]1CO	PGC1a acetyl inh 67 (no result: CaV13 FRET inh)
COc1ccc2c3c(n(C)c2c1)[C@@H](CO)N(Cc1ccccc1OC)CC31CN(C(=O)C2CC2)C1	none (no result: CaV13 FRET inh, ERAP1 inh)
CCOC(=O)c1sc2nc(C)nc(NCc3ccccc3OC)c2c1C	PGC1a acetyl inh 62.9
COc1ccc(NC(=O)C(C)SCc2ccccc2)cc1OC (stereo not given)	none (no result: INS-1E GSIS act)
COc1ccc(CCNC(=O)COC(=O)COc2ccc(Cl)cc2)cc1OC	none (no result: PGC1a acetyl inh)
Cc1ccc(NC(=O)/C=C/c2ccc3c(c2)OCO3)cc1S(=O)(=O)N1CCOCC1	rRNA inh HTS -20.4 (no result: DENV2 CPE)
COCCN1Cc2cccc(C(=O)NCc3ccccc3OC)c2C1=O	INS-1E GSIS act 54.8 (no result: CaV13 FRET inh, ERAP1 inh, DENV2 CPE, rRNA inh HTS)
C[C@@H]1CN([C@@H](C)CO)C(=O)c2cc(NC(=O)Nc3ccc(F)cc3)ccc2O[C@@H](C)CCCCO[C@H]1CN(C)Cc1ccc2c(c1)OCO2	DENV2 CPE 22.0 (no result: CaV13 FRET inh)
O=C(C[C@@H]1CC[C@@H](NC(=O)c2cccnc2)[C@@H](CO)O1)NCc1ccncn1	none (no result: CaV13 FRET inh)
CC(C)Oc1ccc(C(=O)NN2C(=O)NC3(CCCCC3)C2=O)cc1	DENV2 CPE 67.6
C[C@@H]1CN([C@H](C)CO)C(=O)Cc2cc(NC(=O)CCC(F)(F)F)ccc2O[C@H]1CN(C)CC1CCCCC1	none (no result: CaV13 FRET inh)
C[C@@H]1CN([C@@H](C)CO)C(=O)c2cccc(NS(=O)(=O)c3cn(C)cn3)c2O[C@H]1CN(C)Cc1ccncc1	none (no result: CaV13 FRET inh)
C[C@@H]1CN([C@@H](C)CO)C(=O)c2cc(NC(=O)C3CCCCC3)ccc2O[C@@H](C)CCCCO[C@H]1CN(C)S(C)(=O)=O	none (no result: CaV13 FRET inh, ERAP1 inh, DENV2 CPE)
CC(C)CC#Cc1ccc2c(c1)O[C@H](CN(C)S(=O)(=O)c1cccc(F)c1)[C@H](C)CN([C@H](C)CO)S2(=O)=O	DENV2 CPE 22 (no result: CaV13 FRET inh)
CC=Cc1ccc2n(c1=O)C[C@H]1[C@H](CO)[C@@H](C(=O)NCC(F)(F)F)[C@@H]2N1C(=O)C1CCCC1 (mixture of isomers)	none (no result: CaV13 FRET inh, ERAP1 inh, DENV2 CPE, PGC1a acetyl inh)
COCCN(C[C@H]1[C@H](c2ccccc2)[C@H](CO)N1C(C)=O)C(=O)c1ccncc1	DENV2 CPE 25.3 (no result: CaV13 FRET inh)
C[C@H]1CN([C@@H](C)CO)C(=O)Cc2cc(NS(=O)(=O)c3ccc(F)cc3)ccc2O[C@@H]1CN(C)CC1CCCCC1	none (no result: CaV13 FRET inh)
O=C(Cc1ccc(Cl)cc1)Nc1cc(S(=O)(=O)N2CCOCC2)ccc1N1CCCC1	rRNA inh HTS -26.1
O=[N+]([O-])c1cccnc1N1CCN(Cc2ccc3c(c2)OCO3)CC1	DENV2 CPE 34
O=C1CN(S(=O)(=O)Cc2ccccc2)C[C@H]2[C@@H](c3ccc(C#CC4CC4)cc3)[C@@H](CO)N12	none (no result: CaV13 FRET inh)
COc1ccc(C(=O)N/N=C/c2ccccn2)cc1OC	rRNA inh HTS -29.4
COc1ccc(OC)c(/C=N/NC(=O)c2[nH]nc3c2CCc2ccccc2-3)c1	none
CO[C@H]1CN(C)C(=O)c2ccc(NC(C)=O)cc2OC[C@@H](C)N(C(=O)c2cnccn2)C[C@@H]1C	none (no result: CaV13 FRET inh, ERAP1 inh, DENV2 CPE)
COc1ccc(Cl)cc1NC(=O)CN(C)C(=O)c1cccc(S(=O)(=O)N2CCN(C)CC2)c1	none (no result: PGC1a acetyl inh)
COc1ccc2c3c(n(C)c2c1)[C@H](CO)N(C(=O)c1ccncc1)CC31CCN(C(C)=O)CC1	none (no result: CaV13 FRET inh)
C[C@H](NC(=O)N(C)C[C@H]1OCc2ccccc2-c2c(n(C)c3ccccc23)C(=O)N([C@H](C)CO)C[C@@H]1C)c1ccccc1	none (no result: CaV13 FRET inh)
COc1ccc(NC(=O)N(C)C[C@@H]2Oc3ccc(NS(=O)(=O)c4ccc(F)cc4)cc3CC(=O)N([C@@H](C)CO)C[C@@H]2C)cc1	none (no result: CaV13 FRET inh)
C[C@@H]1CCCCO[C@H](CN(C)S(=O)(=O)c2ccc(Cl)cc2)[C@H](C)CN([C@@H](C)CO)C(=O)c2cc(NC(=O)Nc3ccc4c(c3)OCO4)ccc2O1	DENV2 CPE 34.3 (no result: CaV13 FRET inh)
O=[N+]([O-])c1cccnc1N1CCN(c2ccc(F)cc2)CC1	rRNA inh HTS -32 (no result: CaV13 FRET inh, DENV2 CPE)
CC(C)CN(C[C@@H]1N[C@@H](CO)[C@@H]1c1ccccc1)C(=O)CN(C)C	DENV2 CPE 40 (no result: CaV13 FRET inh)
